The results in this text go back to PubChem BioAssay (EPA / NIEHS).

Values joined by “and” are separate entries in the source; they are usually repeats but may differ in a detail not shown here. Equal values may be shown once. A structure can be active in one record and inactive in another. Active and inactive are the calls of the source. The calls were made as follows: active = hit-call score of the fitted dose curve at least 0.9, where 1 is the maximum; inactive = score below 0.9.

Experiment [1] in a line: ATG_CRE_CIS: Attagene CIS-FACTORIAL HepG2 Assay for human cAMP Responsive Element (CRE) binding protein 3 (AID 2282926). The settings on record: HepG2 CRE cis-reporter, Attagene multiplexed mRNA; actives raise or lower the signal. The procedure, abridged:
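Human liver HepG2, transient MRTU transfection, 24 h compound exposure. Total RNA → oligo(dT) RT → PCR → 6-FAM primer extension → HpaI cut → CE. Activity called both directions vs DMSO.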

Experiment [2] deals with CCAAT/enhancer-binding protein beta (Homo sapiens) (UniProt P17676). In words: ATG_C_EBP_CIS: Attagene CIS-FACTORIAL HepG2 Assay for human CCAAT/Enhancer Binding Protein (C/EBP) beta (AID 2282927). The settings on record: HepG2 Attagene cis-factorial transcription factor reporter; actives raise or lower the signal. The procedure, abridged: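 HepG2, transient MRTU transfection, 24 h treatment. RT-PCR plus CE fluorescence; DMSO negative control, bidirectional fit.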

A short description of experiment [3]: ATG_CMV_CIS: Attagene CIS-FACTORIAL HepG2 Assay for human CMV (Internal Marker) (AID 2282928).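 Also: endpoint acts as a background internal control marker rather than a target.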 The settings on record: HepG2 CMV promoter reporter, transcription factor profiling; actives raise or lower the signal. The essentials:
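CMV internal-marker background readout in transiently transfected HepG2 cells bearing cis-regulated reporter units. Reporter mRNA is measured 24 h after dosing by RT-PCR and capillary electrophoresis, with bidirectional fitting against DMSO.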

Experiment [4] in a line: ATG_DR4_LXR_CIS: Attagene CIS-FACTORIAL HepG2 Assay for human Liver X Receptor (LXR), DR4 submotif (AID 2282929). The settings on record: HepG2 Attagene DR4 cis-reporter, mRNA transcription; actives raise or lower the signal. The procedure, abridged:
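Cells were transfected with multiple reporter transcription units, exposed to chemicals for 24 hours, then lysed for RNA. Reporter mRNA induction was measured by RT-PCR with capillary electrophoresis detection and fitted in both directions relative to DMSO.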

The nature of experiment [5]: ATG_AP_1_CIS: Attagene CIS-FACTORIAL HepG2 Assay for human Activator Protein 1 (AP-1) (AID 2282931). The settings on record: HepG2 Attagene cis-factorial AP-1 reporter mRNA; actives raise or lower the signal. The procedure, abridged:
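Endogenous transcription-factor activity in human HepG2 liver cells is read through a cis-promoter reporter transcript, sampled 24 h after dosing. Detection uses RT-PCR with capillary electrophoresis; values come from bidirectional fitting relative to DMSO.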

A short description of experiment [6]: ATG_AP_2_CIS: Attagene CIS-FACTORIAL HepG2 Assay for human Activator Protein 2 (AP-2) (AID 2282932). The settings on record: HepG2 AP-2 cis-reporter, Attagene transcription factor profiling; actives raise or lower the signal. The essentials: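 Multiplexed mRNA reporter assay in HepG2: cis-regulated units report endogenous factor activity after 24 h treatment. Fluorescence from capillary electrophoresis of RT-PCR products gives the signal, with DMSO as baseline.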

A short description of experiment [7]: ATG_BRE_CIS: Attagene CIS-FACTORIAL HepG2 Assay for human Bone Morphogenetic Protein (BMP) Response Element (BRE) (AID 2282933). Particulars: HepG2 BMP response element reporter, Attagene transcription factor profiling; actives raise or lower the signal. The procedure, abridged: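 Multiplexed cis-reporter assay, HepG2, 24 h exposure. mRNA from reporter units quantified via RT-PCR/CE; DMSO baseline; bidirectional curve fit.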

Experiment [8] deals with Transcription factor E2F1 (Homo sapiens) (UniProt Q01094). In words: ATG_E2F_CIS: Attagene CIS-FACTORIAL HepG2 Assay for human E2F Transcription Factor 1 (AID 2282935). Particulars: HepG2 Attagene cis-reporter, E2F reporter RNA transcripts; actives raise or lower the signal. The procedure, abridged:
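Measures reporter transcript levels via RT-PCR with capillary electrophoresis detection in HepG2 cells harboring cis-regulated reporter units; 24 h post-dose; bidirectional curve fitting with DMSO as baseline.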

Experiment [9] has as its target Retinoic acid receptor alpha (Homo sapiens) (UniProt P10276). In words: ATG_DR5_RAR_CIS: Attagene CIS-FACTORIAL HepG2 Assay for human Retinoic Acid Receptor Alpha (RARE), DR5 submotif (AID 2282934).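 As to AC50: reporter responds to endogenous RAR alpha beta and gamma in HepG2 not RARA alone.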 The settings on record: HepG2 Attagene cis-factorial RARE DR5 reporter, mRNA; actives raise or lower the signal. The essentials:
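After 24 h of chemical exposure, transiently transfected HepG2 cells were lysed for total RNA; the DR5-regulated reporter transcript was quantified via RT-PCR and capillary electrophoresis, with activity fitted bidirectionally against DMSO.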

The target of experiment [10] is Aryl hydrocarbon receptor (Homo sapiens) (UniProt P35869). In words: ATG_Ahr_CIS: Attagene CIS-FACTORIAL HepG2 Assay for human Aryl Hydrocarbon Receptor (Ahr) (AID 2282930). Particulars: HepG2 AhR cis-factorial reporter transcription; actives raise or lower the signal. The essentials:
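Endogenous factor activity is tracked through cis-promoter reporter units transfected into HepG2 cells. Transcript levels at 24 h are read by fluorescent RT-PCR and capillary electrophoresis, with activity in either direction scored relative to DMSO.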

Sequence of Transcription factor E2F1 (Homo sapiens) (Q01094 whole entry, looked up): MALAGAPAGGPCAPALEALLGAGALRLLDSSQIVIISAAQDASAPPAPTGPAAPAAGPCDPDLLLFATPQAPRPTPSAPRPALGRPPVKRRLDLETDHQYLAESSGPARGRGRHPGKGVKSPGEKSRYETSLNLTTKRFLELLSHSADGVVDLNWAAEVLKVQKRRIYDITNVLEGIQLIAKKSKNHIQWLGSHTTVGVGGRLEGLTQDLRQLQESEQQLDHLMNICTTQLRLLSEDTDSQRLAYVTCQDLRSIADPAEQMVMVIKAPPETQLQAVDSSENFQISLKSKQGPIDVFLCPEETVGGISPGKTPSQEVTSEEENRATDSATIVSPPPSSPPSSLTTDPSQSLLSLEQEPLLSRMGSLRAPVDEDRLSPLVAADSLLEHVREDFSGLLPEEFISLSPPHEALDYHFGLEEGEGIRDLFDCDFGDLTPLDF
Sequence of Aryl hydrocarbon receptor (Homo sapiens) (P35869 whole entry, looked up): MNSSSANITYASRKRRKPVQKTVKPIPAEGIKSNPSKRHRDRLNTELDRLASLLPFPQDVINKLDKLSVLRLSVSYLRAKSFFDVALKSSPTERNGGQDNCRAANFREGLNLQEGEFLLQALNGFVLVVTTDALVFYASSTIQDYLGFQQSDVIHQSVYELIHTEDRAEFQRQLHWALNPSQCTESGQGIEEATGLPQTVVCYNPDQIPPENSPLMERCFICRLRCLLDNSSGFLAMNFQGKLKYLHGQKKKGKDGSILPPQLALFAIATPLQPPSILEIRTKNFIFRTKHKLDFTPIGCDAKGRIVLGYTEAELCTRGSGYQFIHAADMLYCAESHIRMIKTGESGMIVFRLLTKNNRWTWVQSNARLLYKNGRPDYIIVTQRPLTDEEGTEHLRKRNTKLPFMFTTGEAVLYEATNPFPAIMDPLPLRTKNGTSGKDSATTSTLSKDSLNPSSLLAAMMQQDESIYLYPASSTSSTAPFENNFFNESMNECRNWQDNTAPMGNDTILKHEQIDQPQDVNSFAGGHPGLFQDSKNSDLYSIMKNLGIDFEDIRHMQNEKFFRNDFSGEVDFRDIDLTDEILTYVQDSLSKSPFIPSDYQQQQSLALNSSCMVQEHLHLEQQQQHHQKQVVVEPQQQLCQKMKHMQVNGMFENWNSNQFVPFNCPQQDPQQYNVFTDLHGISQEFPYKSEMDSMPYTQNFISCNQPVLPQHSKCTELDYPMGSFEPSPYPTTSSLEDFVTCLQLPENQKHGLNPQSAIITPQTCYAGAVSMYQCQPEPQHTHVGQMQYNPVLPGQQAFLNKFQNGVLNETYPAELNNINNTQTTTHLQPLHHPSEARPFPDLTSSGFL
Sequence of CCAAT/enhancer-binding protein beta (Homo sapiens) (P17676 whole entry, looked up): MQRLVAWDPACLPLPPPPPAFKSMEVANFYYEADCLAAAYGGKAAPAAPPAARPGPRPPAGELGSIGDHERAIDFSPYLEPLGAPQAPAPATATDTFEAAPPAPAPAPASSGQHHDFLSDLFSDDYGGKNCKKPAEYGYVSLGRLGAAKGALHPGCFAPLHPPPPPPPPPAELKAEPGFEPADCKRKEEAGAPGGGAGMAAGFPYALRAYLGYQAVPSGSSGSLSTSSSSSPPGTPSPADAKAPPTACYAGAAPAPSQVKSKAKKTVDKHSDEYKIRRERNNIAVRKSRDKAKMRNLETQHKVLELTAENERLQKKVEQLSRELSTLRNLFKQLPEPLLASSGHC
Sequence of Retinoic acid receptor alpha (Homo sapiens) (P10276 whole entry, looked up): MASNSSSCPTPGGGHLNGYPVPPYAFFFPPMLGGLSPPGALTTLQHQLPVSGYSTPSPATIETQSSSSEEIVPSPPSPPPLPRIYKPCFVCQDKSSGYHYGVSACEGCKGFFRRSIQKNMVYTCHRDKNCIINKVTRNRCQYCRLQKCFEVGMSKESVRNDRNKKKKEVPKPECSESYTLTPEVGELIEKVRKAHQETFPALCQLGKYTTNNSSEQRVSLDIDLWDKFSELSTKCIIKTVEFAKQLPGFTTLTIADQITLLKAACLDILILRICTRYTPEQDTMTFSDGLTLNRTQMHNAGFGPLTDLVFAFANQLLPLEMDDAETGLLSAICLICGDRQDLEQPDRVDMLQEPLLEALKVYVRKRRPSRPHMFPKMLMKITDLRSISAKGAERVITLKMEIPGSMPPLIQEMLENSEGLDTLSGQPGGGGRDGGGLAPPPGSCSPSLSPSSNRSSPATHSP

In the case of `COC(=O)c1ccc(I)cc1S(=O)(=O)NC(=O)Nc1nc(C)nc(OC)n1`, the result in [1], in [2], in experiment [3], in experiment [4], in [5] and in [6] was inactive. The outcome in experiment [7] and in [8] was inactive.
Regarding `O=C(O)c1ccccc1`, the compound was classed as inactive in [1], in experiment [2], in experiment [3], in experiment [4], in [5] and in experiment [6]. Also, the call in experiment [7] and in experiment [8] was inactive.
Consider `N#CSCSc1nc2ccccc2s1`, for which the AC50 – broadly, the concentration at which the activity in the assay is half-maximal – in [1] is 18.2 µM (active); in [3] it was 2.95 µM (active); in [5], 3.02 µM (active); in [6], 9.15 µM (active); in experiment [7] it was 3.03 µM (active). For the same compound, the outcome in experiment [1], in experiment [2], in experiment [3], in [5], in [6] and in [7] was inactive. Also, the compound was classed as inactive in experiment [9] and in [8].
For `CCOC(=O)c1ccc(O)cc1`, the outcome in experiment [1], in [2], in experiment [3], in experiment [4], in [10] and in experiment [5] was inactive. Also, the compound was called inactive in experiment [6], in [7], in experiment [9] and in experiment [8]. In addition, the AC50 in experiment [2] is 100 µM (active); in [7] it was 166 µM (active).
Turning to `Cc1nn(C)c(Oc2ccccc2)c1C=NOCc1ccc(C(=O)OC(C)(C)C)cc1`, the AC50 in experiment [1] was 0.0405 µM (active); in [2] it was 0.0505 µM (active); in [3], 0.0218 µM (active); in experiment [5], 0.0252 µM (active); in experiment [7], 0.0409 µM (active); in experiment [9] it was 0.0303 µM (active). For the same compound, the result in experiment [4], in experiment [6] and in [8] was inactive.
Turning to `CC(C)(C)[C@@H](O)[C@@H](Cc1ccc(Cl)cc1)n1cncn1`, the AC50 in [1] was 13.5 µM (active); in experiment [2], 3.43 µM (active); in experiment [5] it was 13.5 µM (active); in experiment [7] it was 13.7 µM (active); in [9], 32.1 µM (active). Moreover, the compound was called inactive in [3], in experiment [4], in experiment [6] and in experiment [8].
`CC(=O)S[C@@H]1CC2=CC(=O)CC[C@]2(C)[C@H]2CC[C@@]3(C)[C@@H](CC[C@@]34CCC(=O)O4)[C@H]12`: the AC50 in [1] was 25.5 µM (active) and 17.9 µM (active) and 3.75 µM (active); in [3], 26.1 µM (active) and 3.77 µM (active) and 12.1 µM (active); in experiment [4], 10.6 µM (active) and 12.5 µM (active) and 11.8 µM (active); in experiment [7] it was 70.9 µM (active) and 152 µM (active). Also, the result in experiment [1], in [2], in experiment [3], in experiment [4], in experiment [10] and in [5] was inactive. Also, the compound was called inactive in [6], in experiment [7] and in experiment [8].
On to `CCOC(=O)NCCOc1ccc(Oc2ccccc2)cc1`, for which the compound was called inactive in [1], in experiment [5], in experiment [6], in experiment [9] and in [8]. Moreover, the AC50 in experiment [2] is 13.4 µM (active); in [3], 13.1 µM (active); in [4], 89.6 µM (active); in [7], 27.9 µM (active).
Consider `CCOC(=O)C(C)Oc1ccc(Oc2nc3ccc(Cl)cc3o2)cc1` (centres undefined), for which the result in [1], in experiment [2], in experiment [3], in experiment [4], in [5] and in experiment [6] was inactive. The compound was called inactive in experiment [7], in experiment [9] and in experiment [8].
For the compound `CCCN(CCC)c1c([N+](=O)[O-])cc(C(F)(F)F)c(N)c1[N+](=O)[O-]`, the compound was classed as inactive in experiment [1], in experiment [2], in [6], in experiment [9] and in experiment [8]. Further, the AC50 in experiment [3] is 24.5 µM (active); in [4] it was 6.65 µM (active); in [5] it was 63 µM (active); in experiment [7] it was 36.1 µM (active).
As for `CCCCOC(=O)C(C)Oc1ccc(Oc2ccc(C(F)(F)F)cn2)cc1` (centres undefined), the outcome in experiment [1], in experiment [2], in [3], in experiment [4], in experiment [5] and in experiment [6] was inactive. Also, the compound was classed as inactive in [7], in experiment [9] and in experiment [8].
Take `CCOC(=O)C(C)Oc1ccc(Oc2cnc3cc(Cl)ccc3n2)cc1` (centres undefined): the outcome in experiment [1], in experiment [2], in experiment [3], in experiment [4], in [5] and in [6] was inactive. The compound was classed as inactive in [7], in experiment [9] and in experiment [8].
`CC(C)(c1ccc(O)cc1)c1ccc(O)cc1`: the half-maximal activity concentration (AC50) in [1] was 64.3 µM (active) and 25.5 µM (active) and 22.7 µM (active); in [2] it was 33.4 µM (active); in experiment [3] it was 50 µM (active) [middle of 6 runs]; in experiment [6], 121 µM (active) and 148 µM (active) and 101 µM (active); in experiment [7], 155 µM (active). Further, the call in experiment [1], in [2], in experiment [3], in experiment [5], in experiment [6] and in experiment [7] was inactive. The outcome in [9] and in experiment [8] was inactive.
With `O=C(c1ccccc1)C1CCCCC1`, the call in experiment [1], in [2], in experiment [3], in experiment [4], in experiment [5] and in experiment [6] was inactive. Moreover, the call in experiment [7], in experiment [9] and in [8] was inactive.
